A selection: hits, their analogues and other compounds. The true share with any hit is near 11%.
Pf growth 96h = Primary qHTS for delayed death inhibitors of the malarial parasite plastid, 96 hour incubation | P. falciparum luciferase reporter growth, 96 h | Potency, µM (series often up to 28.7 µM), without a hit: at the top dose activity change, negative = inhibition, most hits filed as inhibitors | hit rate 6.9% among 320,000 | AID 504834, 2011; note: % is set by controls: 0 for no effect and ±100 for the full control effect
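Readout is luminescence from an integrated firefly luciferase in P. falciparum. Red cells, 2% hematocrit and 0.05% parasitemia final, were cultured with compound through two parasite generations (96 hours) at 37 C, 5% CO2.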
HCV inh = qHTS Assay for Inhibitors of Hepatitis C Virus (HCV). Huh7.5.1 HCVcc-Cre infection, luciferase reporter, 44 h. Potency, µM (doses to about 41.8 µM), for inactives: at the highest dose activity change, negative = inhibition, most hits filed as inhibitors. hit rate 3.4% among 340,000. AID 651820, 2012; note: % is set by controls: 0 for no effect and ±100 for the full control effect
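A cell-based infection assay in which seeded cells (1,000 per well) receive test compound after 4 h, are inoculated with HCVcc-Cre at approximately 0.5 moi, and are incubated 44 h before luminescence detection.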
VACV mCherry inh = qHTS for Stage-Specific Inhibitors of Vaccinia Orthopoxvirus: mCherry Reporter Primary qHTS. Potency, µM (highest dose often 36.5 µM), without a hit: at the highest dose activity change, negative = inhibition, actives largely listed as inhibitors. hit rate 0.63% among 310,000. Vaccinia virus mCherry reporter infection, fluorescence. AID 720579, 2013; calls by dose curve; tested in A549 cells; note: % is set by controls: 0 for no effect and ±100 for the full control effect; nearly all actives have a fitted effect of over 35% in size
VACV Venus inh = qHTS for Stage-Specific Inhibitors of Vaccinia Orthopoxvirus: Venus Reporter Primary qHTS; Vaccinia virus Venus reporter expression, fluorescence; Potency, µM (highest dose often 36.5 µM), for inactives: at the highest dose activity change, negative = inhibition, most hits filed as inhibitors; hit rate 0.46% among 330,000; AID 720580, 2013; calls by dose curve; tested in A549 cells; note: % is set by controls: 0 for no effect and ±100 for the full control effect; nearly all actives have a fitted effect of over 30% in size
Pf growth 48h = Primary qHTS for delayed death inhibitors of the malarial parasite plastid, 48 hour incubation; P. falciparum luciferase growth in erythrocytes, 48 h; Potency, µM (titrated, usually from 28.7 µM), for the others: at the top dose activity change, negative = inhibition, most hits filed as inhibitors; hit rate 5.9% among 310,000; note: % is set by controls: 0 for no effect and ±100 for the full control effect
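Here the parasites carry a stable luciferase gene and grow inside erythrocytes in Albumax-based RPMI medium with compound for one erythrocytic cycle. Activity is scored as loss of luminescent signal.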
NS1 function inh = qHTS Assay for Inhibitors of Influenza NS1 Protein Function; Potency, µM (series often up to 46.1 µM), without a hit: at the highest dose activity, positive = more growth; AID 2326, 2010; hit rate 0.4% among 270,000; calls by dose curve; note: actives are rising curves; nearly all actives have a fitted effect of over 50% in size
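Compounds were scored for reversing the slow growth caused by influenza A NS1 in S. cerevisiae, measured by optical density at 600 nm. Assay medium contained 2% galactose at pH 6.0; NS1-free yeast of the same strain were the positive control.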
* = called active by the depositor; i = inactive; ? = inconclusive; . = not tested or not shown; [ ] = another dose, or the depositor's remark. Unless noted, calls come from the whole dose curve; as a rule, active = well fitted inhibition curve with a large enough effect; inconclusive = small, poorly fitted or top-dose-only effect, or another doubt; inactive = no such curve, though single readings can be large or run the other way. Potency is the fitted concentration of half-maximal effect.

SMILES	Pf growth 96h	HCV inh	VACV mCherry inh	VACV Venus inh	Pf growth 48h	NS1 function inh
CC1CCCN(CCCNC(=O)c2cc3c(Cl)nc4ccccc4c3s2)C1 (stereo not drawn)	?	12.6µM*	-4.2%[7.34 µM]	?	?	.
Cc1ccc(NC(=O)c2cccc(S(=O)(=O)N3CCc4ccccc4C3)c2)nc1	9.28µM*	?	-2.8%	-12.8%	7.38µM*	.
CCOCCCNC(=O)c1cc2c(-c3ccc(OC)c(OC)c3)nn(C)c2s1	.	.	-2.7%	-8.0%	.	.
O=C(N/N=C/c1ccc([N+](=O)[O-])o1)C1CC1	4.15µM*	?	.	.	0.0%	-25.9%
CC1(C)CC(=O)C=C(NC2CCS(=O)(=O)C2)C1 (stereo not drawn)	.	.	.	.	.	5.1%
COc1cc2c(cc1NC(=O)CCCCCN1C(=O)CCC1=O)oc1ccccc12	.	3.55µM*	.	.	?	-4.9%
Cc1ccc(C(C)C)c(OCc2nn(CC(=O)c3ccc(OC(F)F)cc3)c3[n+]2CCCCC3)c1	?	?	-12.6%	-12.7%	1.85µM*	-1.7%
Cn1cc(/C(Cc2ccccc2)=N\O)c2ccccc21	.	?	?	?	.	1.3%
COc1ccccc1OCCn1c(=O)sc2ccccc21	57.0%	0.4%	.	.	-2.3%	-25.0%
Cc1cccc(-n2c(SCc3cc(=O)n4ccsc4n3)nc3ccccc32)c1	4.15µM*	7.94µM*	-23.0%	-11.7%	2.94µM*	12.5%
O=C(CNC(=O)c1ccccc1F)OCc1nc2ccccc2s1	46.4%	-11.2%	-14.8%	-0.8%	35.8%	.
COC(=O)c1ccccc1NC(=O)COC(=O)c1ccccc1N=Nc1ccc(N(C)C)cc1	9.28µM*	-4.8%	-9.0%	-24.9%	?	3.9%
CCc1cc(Cn2nc(-c3ccccc3)cc2C(=O)NCc2ccccc2OC)on1	?	?	i	-25.1%	10.4µM*	.
COc1ccc(NC(=O)COc2cccc(-n3cnnn3)c2)cc1	10.4µM*	-2.8%	-8.6%	-11.6%	29.2%	2.3%
COc1ccc(NC(C)C(=O)Nc2ccc(C#N)cc2)cc1Cl (stereo not drawn)	2.33µM*	0.7%	.	.	.	-5.9%
Cc1cc(C)n(-c2nc3ccccc3[nH]c2=O)n1	-7.1%	19.9%	-12.3%	-14.8%	-3.5%	6.8%
O=C(/C=C/c1ccc(O)c(O)c1)OC(Cc1ccc(O)c(O)c1)C(=O)O (stereo not drawn)	-15.9%	10µM*	0.7%	-4.6%	?	13.0%
O=C(NCCc1ccccc1)c1nccc2ccccc12	113.4%	-22.1%	i	-14.9%	128.2%	.
COc1ccc(C2C(C(=O)NCc3ccccn3)CCC(=O)N2c2cc(OC)c(OC)c(OC)c2)cc1 (stereo not drawn)	11.7µM*	-1.1%	i	13.1%	15.0%	.
O=C(Oc1cccc(C(=S)N2CCOCC2)c1)c1ccc([N+](=O)[O-])cc1[N+](=O)[O-]	18.2%	13.1%	5.62µM*	?	17.6%	-60.1%
CCn1c(C)c(C(C)=O)c(N2CCN(c3ccccc3)CC2)nc1=S	-2.2%	-16.3%	.	17.7%	.	2.3%
COc1ccc(CC(=O)NCCCSc2ccccc2)cc1OC	?	?	.	.	18.8%	17.5%
CCN1C(=O)[C@H]2[C@@H](c3ccc(-c4ccc(C(C)=O)cc4)cc3)N[C@@](Cc3ccccc3)(C(=O)OC)[C@H]2C1=O	10.4µM*	?	-4.4%	-24.9%	13.1µM*	.
Cc1cc(Nc2ccc(F)cc2)c2ccccc2n1	.	.	-18.1%	-19.5%	.	.
CC(=O)N1CCC2(CC1)C(C#N)=C(N)Oc1n[nH]c(CSc3ccc(C)cc3)c12	6.57µM*	8.2%	.	.	32.4%	-0.8%
O=C(Nc1cc([N+](=O)[O-])ccc1N1CCOCC1)c1cccs1	38.0%	-15.3%	.	.	9.2%	1.7%

Source: PubChem BioAssay (National Center for Advancing Translational Sciences (NCATS))
